Rows were chosen to be rich in hits. Some 2.6% of all compounds tested hit in one or more screens of this group.
TRPV1 ag: activates the human vanilloid receptor TRPV1. TRPV1-expressing cells, Fluo-8 calcium influx, agonist mode. 0.19% of 320,000 active. activation, % at 8.33 µM; in the data active means activation above about 80%; inconclusive means between about 30% and that limit; further: 0% is about no effect
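Cells expressing TRPV1 were dye-loaded with Fluo-8 and read kinetically: 10 s baseline, 3 min after compound (agonist portion), then 2 min after EC20 capsaicin (allosteric enhancer portion). Calcium-bound dye fluorescence at 480/520 nm.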
p53 reactivator: restores transcriptional activity of mutant p53; H1299 p53-A138V BP100-luciferase reporter, luminescence, 24 h; Potency, µM (series often up to 92.2 µM), for the others: top-dose activity change, positive = activation, actives largely listed as activators; 0.063% of 320,000 active; active means well fitted activation curve with a large enough effect; inconclusive means small, poorly fitted or top-dose-only effect; inactive means no such curve, though single readings can be large or run the other way; further: potency means the concentration at half of the fitted maximal effect; % of control where 0% means no effect; nearly all actives have a fitted effect of over 45% in size
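p53-null H1299 cells stably carrying temperature-sensitive p53-A138V and a BP100-luciferase reporter were pinned with compounds (4-point, 1:5 series) and held 24 hrs at 37 deg C. Luminescence was read 10 min after detection reagent.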
ClpP mod: qHTS Assay for Activators of ClpP | 1.9% of 340,000 active | AID 651965, 2013 | purified B. subtilis ClpP, FRET peptide cleavage, 20 min | ATP-dependent Clp protease proteolytic subunit (Bacillus subtilis (strain 168)), P80244 | Potency, µM (top dose mostly 57.5 µM), for the others: at the highest dose activity change, negative = active; active means well fitted falling curve with a large enough effect; inconclusive means small, poorly fitted or top-dose-only effect; inactive means no such curve, though single readings can be large or run the other way; further: potency means the concentration at half of the fitted maximal effect; the source files actives as falling curves though it sought activators and does not explain the sign; nearly all actives have a fitted effect of over 65% in size
Target sequence (P80244 whole entry, looked up): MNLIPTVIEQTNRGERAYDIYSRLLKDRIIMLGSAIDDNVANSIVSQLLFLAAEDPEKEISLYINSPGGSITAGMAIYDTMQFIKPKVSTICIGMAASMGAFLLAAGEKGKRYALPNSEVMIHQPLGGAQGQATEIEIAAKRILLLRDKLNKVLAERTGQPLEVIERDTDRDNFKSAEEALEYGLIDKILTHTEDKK
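Buffer: 100 mM Tris/HCl pH8, 100 mM KCl, 0.05% low protease BSA, 2.5% glycerol, 0.01% Tween-20. ClpP 10 microg/mL final; 20 min RT; delta FRET normalized to ADEP and DMSO controls.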
hERG WT inh: KCNH2 (human, wildtype) channel inhibition. U2OS, BacMam KCNH2, thallium flux FluxOr; hits give low values. 0.37% of 340,000 active. activity change, % at 1.84 µM;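 active means maximum activity change below -70%; inconclusive means maximum activity change between -70% and -50%; inactive means maximum activity change above -50%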; further: on the % scale 0 is the no-effect control and ±100 the full control effect
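U2OS cells transduced with wild-type KCNH2 virus are loaded with FluxOr dye for 45 min, and thallium flux is measured in kinetic reads before and after stimulation buffer. Rate constants are normalized to DMSO controls.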
TRPV1 potentiator: human TRPV1 potentiation | 0.02% of 320,000 active | TRPV1-expressing cells, Fluo-8 calcium influx, capsaicin EC20 potentiation | potentiation, % at 8.33 µM; in the data active means potentiation above about 80%; inconclusive means between about 30% and that limit; further: 0% is about no effect
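Cells expressing TRPV1 were dye-loaded with Fluo-8 and read kinetically: 10 s baseline, 3 min after compound (agonist portion), then 2 min after EC20 capsaicin (allosteric enhancer portion). Calcium-bound dye fluorescence at 480/520 nm.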
KCNH2 3.1 inh: blocks the human KCNH2 3.1 channel isoform; activity change, % (tested at about 1.8 µM); U2OS KCNH2 3.1, thallium flux FluxOr; hits give low values; 0.95% of 340,000 active; AID 720553;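 active means maximum activity change below -70%; inconclusive means maximum activity change from -70% to -50%; inactive means maximum activity change above -50%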;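 further: thallium influx rate constant from kinetic fluorescence after stimulation buffer; on the % scale 0 is the no-effect control and ±100 the full control effect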
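Steps: virus added to U2OS suspension (4 h, RT, dark); medium with 10% FBS added, cells plated, 37 C overnight; FluxOr/Red40 loading buffer 45 min RT; stimulation buffer, 2 min kinetic read; rate constant normalized.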
The depositor's hits bear a star; ? = inconclusive; nt = no result shown; ! = not confirmed by another sample.

SMILES	TRPV1 ag	p53 reactivator	ClpP mod	hERG WT inh	TRPV1 potentiator	KCNH2 3.1 inh
Cc1ccc2c(c1)N(CCC(=O)NC(C)C)C(=O)CO2	6	1%	28µM*	1	-11	15
CN1CCN(c2ccc(-c3cccc(NC(=O)COc4ccccc4)c3)nn2)CC1	-1	5%	2%	-35	4	-7
COc1ccc(Oc2coc3cc(OC(=O)/C=C/c4ccccc4)ccc3c2=O)cc1	4	-7%	25µM*	-2	-2	-14
O=C(Cc1cccc(NC(=O)C2CCCN(C(=O)C3CC3)C2)c1)Nc1ccc(C(=O)N2CCCCC2)cc1 (stereo not drawn)	nt	nt	1%	3	nt	-2
Cc1c(Cl)cccc1NC(=O)c1cnc2sc(N3CCOCC3)nn2c1=O	nt	nt	-4%	nt	nt	nt
CCCOc1ccc(NC(=O)CC2C(=O)N(c3ccc(C)cc3)C(=O)N2Cc2cccc(OC)c2)cc1 (stereo not drawn)	nt	nt	3%	nt	nt	nt
O=c1cc(-c2ccc(F)cc2)nc(SCc2nc(-c3cccc(Cl)c3)no2)[nH]1	nt	nt	0%	nt	nt	nt
Cc1ccc(C)c(OCCC(=O)N2CCN(S(=O)(=O)c3ccc([N+](=O)[O-])cc3)CC2)c1	?	-7%	-1%	16	-19	-139*
CN(C)c1ccc(C(=O)NNC(=O)c2ccc(Cl)cc2)cc1	7	-3%	nt	5	1	10
COc1cccc(-c2nnc(-c3ccc(C(F)(F)F)cc3)o2)c1	5	?	-26%	1	-11	-2
CCOC(=O)N1CCC(NC(=O)CCN2C(=O)COc3ccccc32)CC1	2	2%	0%	-253*	-10	-1
CCC(C)Sc1cccc(-c2nc3ccc(C)cn3c2NC2CCCCC2)c1 (stereo not drawn)	?	-1%	16µM*!	-6	?	-25
CCN(CC)c1nn2c(=O)c(C(=O)NCCc3ccccc3C)cnc2s1	nt	nt	4µM*	nt	nt	nt
CCN(CC)CCN(Cc1cc2cc3c(cc2[nH]c1=O)OCCO3)C(=O)NC1CCCCC1	3	29%	25µM*	-7	-5	-1
CCCC(=O)Oc1c(Sc2ccc(Cl)cc2)c(C)nn1-c1ccccc1	nt	nt	-3%	nt	nt	nt
CCOC(=O)CN(c1ccccn1)S(=O)(=O)c1ccccc1	1	-2%	32µM*	-1	-8	-39
Cc1ccccc1NC(=O)Nc1nc(CN)cs1	nt	nt	-2%	nt	nt	nt
COc1ccc(Br)cc1CN(C)CC(O)COc1ccc(Br)cc1 (stereo not drawn)	-2	-7%	nt	-18	19	-75*
COCCCC1CCN(C(=O)c2cc(COc3ccc(C)nc3)on2)CC1	-9	-30%	28µM*	-20	-19	0
CC1CCN(c2nc3ccccc3nc2SCC(=O)Nc2ccccc2C(C)C)CC1	nt	nt	-20%	nt	nt	nt
COC(=O)[C@@]1(Cc2ccc(OC)cc2)[C@H]2c3cc(C(=O)N4CCCC4)n(Cc4ccccc4)c3C[C@H]2CN1C(=O)c1ccccc1	nt	nt	2%	nt	nt	nt
Cc1ncc(CO)c(/C=N/NC(=O)c2ccoc2C)c1O	-1	30%	25µM*	-4	-4	1
Cc1cc(C)c(O)c(NC(=S)NC(=O)Cc2ccccc2)c1	81*	-4%	1%	6	5	15
CN(C)c1oc(-c2ccccc2Cl)nc1P(=O)(c1ccccc1)c1ccccc1	?	-6%	20µM*	-2	-8	-6
O=C(NCCc1ccccc1)c1cnc2sc(N3CCCCC3)nn2c1=O	nt	nt	4%	nt	nt	nt
SMILES	TRPV1 ag	p53 reactivator	ClpP mod	hERG WT inh	TRPV1 potentiator	KCNH2 3.1 inh
CC[C@]1(C(=O)OC)[C@H]2C(=O)N(Cc3ccccc3)C(=O)[C@H]2[C@H]2CN(C)C(=NCc3ccccc3)N21	nt	4%	4%	-8	nt	-1
CN1CCC(=O)N([C@H](CSc2ccc(Br)cc2)c2ccccc2)CC1	17	8%	-4%	-7	7	-98*
COc1ccc(-n2c(COc3ccc(C)cc3)nnc2SCc2ccc(C#N)cc2)cc1	?	-17%	1%	14	-9	-34
C=CCSc1nc(C)cc(/C=C\c2ccccc2)c1C#N	nt	7%	28µM*	-13	nt	-4
Fc1ccc(-n2cc(CNCCc3cccnc3)c(-c3ccccc3Cl)n2)cc1	23	-2%	28µM*	70	-12	-74*
CCCC(=O)N1N=C(c2ccccc2)CC1c1cn(C)c2ccccc12 (stereo not drawn)	?	8%	?	17	-15	-2
OCCC1CN(Cc2cccn2-c2ncccn2)CCN1Cc1ccc(F)cc1 (stereo not drawn)	2	-1%	nt	14	-4	-35
COc1ccc(C2=Nc3ccc(C)cc3C(c3ccccc3)N2CC(=O)NN)cc1 (stereo not drawn)	2	-2%	nt	-16	11	-190*
CC(C)(C)S(=O)(=O)c1cnc2c(S(=O)(=O)c3ccccc3)cnn2c1N	-1	0%	-8%	-2	2	-21
Cn1c(C(c2cc3ccccc3n2C)c2cc3ccccc3n2C)cc2ccccc21	nt	nt	-4%	nt	nt	nt
Cc1ccc(S(=O)(=O)NCc2ccc(C(=O)NCCCN3CCC(Cc4ccccc4)CC3)cc2)cc1	9	18%	0%	6	-6	-81*
O=C(CSC1=NCCS1)N1CCN(c2ccccc2)CC1	4	35µM*	-2%	0	16	-5
CCCCCCCCCCCCCC(=O)Nc1ccc(/C=C/c2ccnc3ccccc23)cc1	nt	nt	-3%	nt	nt	nt
COc1ccc(/C=C/C(=O)Nc2ccc3nc4c(c(Nc5ccc(OC)c(OC)c5)c3c2)CCCC4)cc1	nt	nt	0%	nt	nt	nt
COc1cc(C(=O)N/N=C/c2ccc3c(c2)c2ccccc2n3C)ccc1O	26	-2%	28µM*	5	-3	nt
O=C(C[n+]1cccc(Br)c1)c1cc(Cl)ccc1Cl	nt	nt	0%	nt	nt	nt
Cc1ccc(-c2cc3ncc(C(=O)c4cc([N+](=O)[O-])ccc4O)cn3n2)cc1	nt	nt	8%	nt	nt	nt
C#CCSc1nnc(-c2c[nH]c3ccccc23)n1C	1	9%	1%	0	0	21
Cc1ccc2oc(=O)n(CC(=O)N3CCOCC3)c2c1	0	1%	1%	-142*	-12	-8
CN(c1ccc(C(=O)NCCSCc2ccc(Cl)cc2)cc1)S(=O)(=O)c1ccccc1	2	0%	28µM*	-2	-9	1
COc1cc(-c2nc(-c3ccc(NC(=O)c4ccc5c(c4)OCO5)cc3)no2)cc(OC)c1OC	?	15%	20µM*	-7	-7	-5
O=C(c1cc(-c2ccc(Cl)cc2Cl)on1)N1CCOCC1	83*	28%	0%	11	-1	-37
